The text below walks through data of PubChem BioAssay (Tox21).

Experiment [1] can be described thus: qHTS assay to identify small molecule agonists of the estrogen receptor alpha (ER-alpha) signaling pathway in the presence of an antagonist - cell viability counter screen (AID 1259386).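 Also: cells exposed to compounds for 22 h at 37 °C before the viability read; nearly all actives have a fitted effect of over 30% in size.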 Also: potency is read from the fitted curve at half-maximal effect. As to activity change, negative = cytotoxicity: series mostly up to about 92 µM. A digest of the protocol:
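VM7Luc4E2, stripped-serum pre-culture 5 d; 24hr plating; +ICI-182,780 10.0nM final; cpds 15 conc, 22hr, 37C/5% CO2; CellTiter-Fluor added at 21hr, fluorescence 1hr later.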
A general note: Quantitative high-throughput screening tests each substance at several concentrations.

Experiment [2] concerns the target Progesterone receptor (Homo sapiens) (UniProt P06401). Nature of the experiment: qHTS assay to identify small molecule agonists of the progesterone receptor (PR) signaling pathway (AID 1346784; calls by dose curve; also: nearly all actives have a fitted effect of over 30% in size). A digest of the protocol:
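Agonist mode, quantitative HTS format in a HEK 293T line expressing a UAS-controlled beta-lactamase reporter; 16 hr compound exposure at 37C in 2% charcoal-stripped FBS, then LiveBLAzer B/G FRET fluorescence.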

Experiment [3] has the same target. Nature of the experiment: qHTS assay to identify small molecule antagonists of the progesterone receptor (PR) signaling pathway (AID 1346795; active = well fitted inhibition curve with a large enough effect in the signal ratio in the repeat runs, not every such curve was filed as active; the % refers to the signal ratio). A digest of the protocol:
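HEK293T PR-UAS-bla reporter cells in charcoal-stripped serum (2%) received compound after a 6 hr settling period, followed by R5020 agonist at 1 nM final; 16 hr incubation preceded the FRET substrate step and fluorescence measurement.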

Experiment [4] can be described thus: qHTS assay to identify small molecule antagonists of the progesterone receptor (PR) signaling pathway - cell viability counter screen (AID 1346798). Also: series mostly up to about 92 µM; nearly all actives have a fitted effect of over 50% in size. In outline: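 Same-well multiplex: after 16 hr at 37C with compound and R5020 stimulation, HEK293T cells carrying a UAS-bla reporter received LiveBLAzer substrate (2 hr RT), then CellTiter-Glo (30 min RT) for luminescent viability.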

The nature of experiment [5]: qHTS assay to identify small molecule agonists of the progesterone receptor (PR) signaling pathway - cell viability counter screen (AID 1346799; calls by dose curve; also: nearly all actives have a fitted effect of over 45% in size). A digest of the protocol:
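Counter screen for cytotoxicity: compound-treated PR-UAS-bla HEK293T cells (16 hr, 37C, 5% CO2) were assayed with CellTiter-Glo, luminescence measured after 30 min at room temperature.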

Experiment [6] in a line: qHTS assay to identify small molecule agonists of the TGF-beta/Smad signaling pathway - cell viability counter screen (AID 1346829). Also: top concentration of the series differs between compounds; nearly all actives have a fitted effect of over 45% in size. A digest of the protocol: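 CellTiter-Glo luminescence readout; SBE-bla HEK 293T cells, overnight plating, compound 5 hr at 37 C/5% CO2, then bla substrate 2 hr RT, then CellTiter-Glo 30 min RT.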
Experiment [7] in a line: qHTS assay to identify small molecule agonists of the TGF-beta/Smad signaling pathway (AID 1346859; active = well fitted activation curve with a large enough effect in the signal ratio in the repeat runs, not every such curve was filed as active; the % refers to the signal ratio; also: series mostly up to about 77 µM). In outline: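 Smad-responsive beta-lactamase reporter cells (HEK 293T) received compounds from DMSO stocks after overnight attachment, were incubated 5 hr, then treated 2 hr with FRET substrate before dual-emission fluorescence measurement (405 nm excitation).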
The nature of experiment [8]: Human pregnane X receptor (PXR) small molecule agonists, qHTS cell viability counter screen (AID 1346977). Also: nearly all actives have a fitted effect of over 50% in size. Also: potency is read from the fitted curve at half-maximal effect. A digest of the protocol: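 Measures live-cell protease fluorescence (CellTiter-Fluor) in PXR-Luc HepG2 cells treated 24hr with compounds at 37C. Cells had 5hr to attach before pin transfer of DMSO solutions.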
Experiment [9] in a line: Caspase-3/7 induction in HepG2 cells by small molecules, qHTS assay (AID 1346978). Also: nearly all actives have a fitted effect of over 15% in size. A digest of the protocol:
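Caspase-3/7 induction was measured by Caspase-Glo 3/7 luminescence (30 min, room temperature) after a 17 hr compound exposure of wild-type HepG2 cells seeded at 2,000 per well and pre-incubated 5 hr.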

Experiment [10] is described as follows: Caspase-3/7 induction in CHO-K1 cells by small molecules, qHTS assay (AID 1346980). Also: nearly all actives have a fitted effect of over 15% in size. A digest of the protocol:
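Luminescent Caspase-Glo 3/7 read (30min, room temperature) quantified apoptosis induction. Cells were wild-type CHO-K1, treated with compound for 17hr at 37 C and 5% CO2.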

Experiment [11] can be described thus: Caspase-3/7 induction in HepG2 cells by small molecules, qHTS cell viability counter screen (AID 1346981). Also: nearly all actives have a fitted effect of over 30% in size. Also: potency is read from the fitted curve at half-maximal effect. As to activity change, negative = cytotoxicity: series mostly up to about 92 µM. In outline:
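HepG2, WT, 2,000 cells/well; 5 hr pre-incubation 37 C/5% CO2; compound pin-transferred from DMSO; 16 hr exposure; CellTiter-Fluor, 1 hr; fluorescence read.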

Experiment [12] addresses Nuclear receptor subfamily 1 group I member 2 (Homo sapiens) (UniProt O75469). Nature of the experiment: Human pregnane X receptor (PXR) small molecule agonists, qHTS assay (AID 1346982). Also: nearly all actives have a fitted effect of over 35% in size. In outline:
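Luciferase signal from ONE-Glo (30 min, room temperature) measured activation of hPXR-driven CYP3A4 reporter expression in PXR-Luc HepG2 cells treated with compounds for 24 hr at 37 C.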

Experiment [13] concerns the target Cytochrome P450 2D6 (Homo sapiens) (UniProt P10635). Put plainly: Cytochrome P450 Family 2 Subfamily D Member 6 (CYP2D6) small molecule antagonists: luciferase reporter qHTS assay (AID 1671196). Also: nearly all actives have a fitted effect of over 50% in size. Also: potency is read from the fitted curve at half-maximal effect. As to activity change, negative = inhibition: series mostly up to about 120 µM. In outline:
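Read-out is luminescence from luciferin formed by CYP2D6 turnover of a proluciferin substrate, recorded as relative luminescence units. Reactions ran 1 h at room temperature after NADPH regeneration solution was added.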
(A reporter such as luciferase makes a cellular process visible.)

Experiment [14] in a line: Caspase-3/7 induction in CHO-K1 cells by small molecules, qHTS cell viability counter screen (AID 1346979). Also: nearly all actives have a fitted effect of over 35% in size. Also: potency is read from the fitted curve at half-maximal effect. A digest of the protocol:
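In the same wells as the caspase read, viability of compound-treated wild-type CHO-K1 cells was assessed using CellTiter-Fluor, added after 16hr at 37C and measured by fluorescence following 1hr further incubation.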

Experiment [15] concerns the target Nuclear receptor subfamily 1 group I member 2 (Rattus norvegicus) (UniProt Q9R1A7). Nature of the experiment: Rat pregnane X receptor (rPXR) activation by small molecules, qHTS assay (AID 1346983). Also: nearly all actives have a fitted effect of over 20% in size. As to conditions: rPXR luciferase reporter cells, One-Glo luminescence, 24 h; stronger effect = higher value. In outline: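 Luminescent readout (One-Glo luciferase, 30 min room temperature) followed 24 hr compound treatment at 37 C of rPXR cells plated 2,000 per well and preincubated 5hr; qHTS format with compounds delivered in DMSO.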

Experiment [16] deals with Nuclear receptor subfamily 1 group I member 2 (Homo sapiens) (UniProt O75469). Put plainly: CYP3A4 induction through human pregnane X receptor (PXR) by small molecules, qHTS assay (AID 1346984). Also: nearly all actives have a fitted effect of over 40% in size. In outline: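 Luminescence readout: luciferase signal after One-Glo (30 min, room temperature), following 3 h at 37C with 3uM final Luciferin-IPA P450 substrate. Cells were DPX-2 (HepG2, PXR/CYP3A4-luc co-transfected) dosed for 24 h.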

The target is the same in experiment [17]. Nature of the experiment: Human pregnane X receptor (PXR) activation by small molecules, qHTS assay (AID 1346985). Also: nearly all actives have a fitted effect of over 40% in size. In outline:
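DPX-2 cells (HepG2 co-transfected with a PXR response element and a CYP3A4-promoter luciferase construct) were seeded at 2,000 per well, rested 5 hr at 37C, then exposed to DMSO-dissolved compounds for 24 hr. Activation was read as luciferase luminescence.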

A short description of experiment [18]: qHTS assay to identify small molecule antagonists of the TGF-beta/Smad signaling pathway - cell viability counter screen (AID 1346824). Also: nearly all actives have a fitted effect of over 50% in size. A digest of the protocol: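 Cytotoxicity counter-screen run in the same wells as the beta-lactamase Smad reporter read: CellTiter-Glo luminescence after 30 min at room temperature. HEK 293T SBE-bla cells had 5 hr compound exposure at 37 C with TGF-beta1 (0.25 ng/mL stock).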

Experiment [19] addresses Thyrotropin-releasing hormone receptor (Homo sapiens) (UniProt P34981). Nature of the experiment: qHTS assay to identify small molecule antagonists of the thyrotropin-releasing hormone receptor (TRHR) signaling pathway (AID 1346877; active = well fitted inhibition curve with a large enough effect in the repeat runs, not every such curve was filed as active; also: potency is read from the fitted curve at half-maximal effect). In outline:
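Intracellular calcium fluorescence, read kinetically every second over 3 min, reports TRH-evoked signalling in HEK293 cells carrying TRHR. Test compounds were added 5 min ahead of a 1 nM TRH challenge.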

For experiment [20] the target is unchanged. Nature of the experiment: qHTS assay to identify small molecule agonists of the thyrotropin-releasing hormone receptor (TRHR) signaling pathway (AID 1346891; calls by dose curve;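 also: HEK293 cells expressing TRHR with calcium dye readout; series mostly up to about 58 µM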). A digest of the protocol:
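Agonist-mode calcium mobilisation screen: TRHR-transfected HEK293 cells cultured overnight (18 h), dye-loaded for 2 h at 37 °C, exposed to compounds, and monitored by fluorescence for 3 min.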

“And” between values parts separate entries of the source, which are not always exact repeats. Equal values may be shown once. Results filed as inconclusive are left out. Some structures have more than one record in an assay (separate samples or runs), and their calls can disagree. The source made the active and inactive calls. Unless noted, calls follow the shape of the dose curve; as a rule, active = well fitted curve in the direction sought with a large enough effect in the repeat runs; inconclusive = weak or mixed curves; inactive = no such curve, though single readings can be large; an effect the other way counts as inactive or inconclusive.
% is scaled to controls: 0 for no effect and ±100 for the full control effect.

Chain of Nuclear receptor subfamily 1 group I member 2 (Homo sapiens) (O75469 whole entry, looked up): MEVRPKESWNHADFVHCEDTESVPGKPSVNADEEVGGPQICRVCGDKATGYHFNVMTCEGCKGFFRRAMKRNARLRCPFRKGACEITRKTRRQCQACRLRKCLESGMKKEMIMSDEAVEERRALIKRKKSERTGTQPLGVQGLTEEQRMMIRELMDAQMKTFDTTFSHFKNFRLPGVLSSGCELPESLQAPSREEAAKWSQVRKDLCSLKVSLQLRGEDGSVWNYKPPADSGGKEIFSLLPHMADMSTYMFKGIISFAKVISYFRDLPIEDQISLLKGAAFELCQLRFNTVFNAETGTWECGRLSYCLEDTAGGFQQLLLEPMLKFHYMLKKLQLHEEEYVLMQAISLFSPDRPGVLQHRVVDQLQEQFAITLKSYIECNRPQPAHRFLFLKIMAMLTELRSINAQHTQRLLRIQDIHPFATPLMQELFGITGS
Chain of Progesterone receptor (Homo sapiens) (P06401 whole entry, looked up): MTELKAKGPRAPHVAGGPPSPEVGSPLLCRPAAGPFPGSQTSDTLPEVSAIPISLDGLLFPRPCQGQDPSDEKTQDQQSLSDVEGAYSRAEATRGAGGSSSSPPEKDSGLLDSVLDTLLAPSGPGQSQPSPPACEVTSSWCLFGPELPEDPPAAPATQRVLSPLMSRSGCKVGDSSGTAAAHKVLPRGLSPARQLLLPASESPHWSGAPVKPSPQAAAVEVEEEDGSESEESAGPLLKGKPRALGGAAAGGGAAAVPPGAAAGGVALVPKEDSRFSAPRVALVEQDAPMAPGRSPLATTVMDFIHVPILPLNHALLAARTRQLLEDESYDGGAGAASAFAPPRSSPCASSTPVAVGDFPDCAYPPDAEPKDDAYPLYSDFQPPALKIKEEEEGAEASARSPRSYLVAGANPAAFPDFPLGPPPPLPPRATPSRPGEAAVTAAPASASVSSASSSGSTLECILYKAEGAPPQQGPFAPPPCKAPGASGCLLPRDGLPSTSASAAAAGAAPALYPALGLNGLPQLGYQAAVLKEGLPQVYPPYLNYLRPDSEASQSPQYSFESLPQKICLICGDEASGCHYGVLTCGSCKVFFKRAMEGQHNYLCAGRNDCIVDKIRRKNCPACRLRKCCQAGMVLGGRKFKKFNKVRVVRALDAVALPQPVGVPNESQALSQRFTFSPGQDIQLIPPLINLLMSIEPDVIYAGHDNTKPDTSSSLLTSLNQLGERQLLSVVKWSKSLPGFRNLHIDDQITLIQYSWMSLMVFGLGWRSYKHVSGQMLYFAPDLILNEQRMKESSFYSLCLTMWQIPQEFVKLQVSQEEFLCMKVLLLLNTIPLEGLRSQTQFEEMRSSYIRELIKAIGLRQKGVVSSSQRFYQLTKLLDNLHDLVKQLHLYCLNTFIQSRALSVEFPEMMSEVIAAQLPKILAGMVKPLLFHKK
Chain of Cytochrome P450 2D6 (Homo sapiens) (P10635 whole entry, looked up): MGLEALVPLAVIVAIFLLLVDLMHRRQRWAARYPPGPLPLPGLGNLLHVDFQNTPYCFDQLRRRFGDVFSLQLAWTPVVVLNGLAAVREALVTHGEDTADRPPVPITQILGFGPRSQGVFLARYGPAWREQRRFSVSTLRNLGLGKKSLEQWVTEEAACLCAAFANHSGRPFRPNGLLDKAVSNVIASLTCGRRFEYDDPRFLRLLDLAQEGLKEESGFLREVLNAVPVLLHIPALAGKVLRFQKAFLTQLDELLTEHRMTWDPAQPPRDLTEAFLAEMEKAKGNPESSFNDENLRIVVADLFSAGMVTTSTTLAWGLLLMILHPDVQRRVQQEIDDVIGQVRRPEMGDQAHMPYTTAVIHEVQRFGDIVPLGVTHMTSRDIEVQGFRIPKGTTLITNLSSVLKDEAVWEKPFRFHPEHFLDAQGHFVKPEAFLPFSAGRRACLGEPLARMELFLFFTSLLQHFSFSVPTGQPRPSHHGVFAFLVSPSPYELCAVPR
Chain of Thyrotropin-releasing hormone receptor (Homo sapiens) (P34981 whole entry, looked up): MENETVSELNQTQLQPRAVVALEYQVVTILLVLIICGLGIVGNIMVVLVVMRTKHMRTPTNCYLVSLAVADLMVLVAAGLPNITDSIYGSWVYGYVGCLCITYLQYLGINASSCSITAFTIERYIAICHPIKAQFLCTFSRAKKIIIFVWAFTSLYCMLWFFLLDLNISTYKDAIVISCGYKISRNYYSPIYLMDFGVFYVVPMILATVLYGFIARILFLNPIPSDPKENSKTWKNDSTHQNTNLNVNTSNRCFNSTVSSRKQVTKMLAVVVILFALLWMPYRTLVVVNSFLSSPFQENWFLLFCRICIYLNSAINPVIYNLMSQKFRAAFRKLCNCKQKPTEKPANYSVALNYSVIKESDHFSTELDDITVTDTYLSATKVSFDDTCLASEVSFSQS
Chain of Nuclear receptor subfamily 1 group I member 2 (Rattus norvegicus) (Q9R1A7 whole entry, looked up): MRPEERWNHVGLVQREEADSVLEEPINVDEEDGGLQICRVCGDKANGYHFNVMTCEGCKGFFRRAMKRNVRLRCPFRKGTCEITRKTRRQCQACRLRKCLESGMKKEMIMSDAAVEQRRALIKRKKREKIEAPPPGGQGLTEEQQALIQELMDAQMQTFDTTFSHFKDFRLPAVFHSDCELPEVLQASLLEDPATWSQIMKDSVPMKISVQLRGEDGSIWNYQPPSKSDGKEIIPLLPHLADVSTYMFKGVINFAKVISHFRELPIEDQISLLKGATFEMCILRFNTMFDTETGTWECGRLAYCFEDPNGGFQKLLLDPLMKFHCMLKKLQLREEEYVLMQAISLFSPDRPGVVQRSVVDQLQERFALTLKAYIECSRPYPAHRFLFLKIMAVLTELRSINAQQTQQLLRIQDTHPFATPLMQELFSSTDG

Take `COc1cc2nc(N3CCN(C(=O)c4ccco4)CC3)nc(N)c2cc1OC`: the activity change, negative = cytotoxicity in experiment [1] was -1.18% [at 19 µM] (inactive); in experiment [4], -16.5% [at 18.9 µM] (inactive); in experiment [5], 2.28% [at 19 µM] (inactive); in experiment [6], 0.758% [at 15.8 µM] (inactive); in experiment [11], -12% [at 19 µM] (inactive). Also, the activation in experiment [2] is 4.29% [at 19 µM] (inactive); in [7], -4.52% [at 15.8 µM] (inactive); in experiment [12], 6.3% [at 19 µM] (inactive). The activity change, negative = inhibition is 5.13% [at 18.9 µM] (inactive) in experiment [3] and -17.8% [at 23.6 µM] (inactive) in [13]. Moreover, the Potency in experiment [8] was 11.6 µM (active). For the same molecule, the caspase activation in [9] was 12.8% [at 19 µM] (inactive). The caspase-3/7 activation in experiment [10] is 0.614% [at 19 µM] (inactive).
`Nc1nc2c(ncn2COCCO)c(=O)[nH]1`: the Potency entry in experiment [1], in [2], in experiment [3], in experiment [4], in experiment [5] and in experiment [6] was “inactive” in each case. Also, the Potency entry in experiment [8], in experiment [9], in experiment [14], in [10], in experiment [11] and in experiment [12] was “inactive” throughout. Besides, the Potency entry in [16] and in experiment [17] was “inactive” in each case. Besides, the max activation in experiment [15] is -0.779% (inactive).
Turning to `CCCC1CCC(=O)CC1`, the Potency entry in experiment [1], in experiment [2], in experiment [3], in experiment [4], in experiment [5] and in experiment [18] was “inactive” each time. Besides, the Potency entry in experiment [19], in experiment [8], in [9], in [14], in experiment [10] and in experiment [11] was “inactive” throughout. For the same molecule, the Potency entry in [12] and in [13] was “inactive” each time. Moreover, in experiment [20], the molecule was classed as inactive.
In the case of `CCCCOC(=O)CO`, the Potency result in experiment [1], in experiment [2], in [3], in experiment [4], in experiment [18] and in experiment [6] was “inactive” each time. The Potency result in [7], in experiment [19], in experiment [9], in experiment [14], in experiment [10] and in experiment [11] was “inactive” in each case. In addition, the Potency entry in [12] and in experiment [13] was “inactive” each time. In addition, the molecule was classed as inactive in [20].
As to `CN(C)CCN1CCN(c2cccc(Cl)c2)C1=O`, the Potency entry in experiment [1], in experiment [2], in experiment [3], in experiment [4], in [18] and in experiment [6] was “inactive” throughout. Moreover, the Potency result in experiment [7], in experiment [19], in experiment [9], in [14], in experiment [10] and in experiment [11] was “inactive” in each case. For the same molecule, the molecule was classed as inactive in experiment [20].
In the case of `CCCCOC(=O)CC`, the Potency entry in [1], in experiment [2], in [3], in [4], in experiment [18] and in [6] was “inactive” each time. For the same molecule, the Potency entry in experiment [7], in [19], in experiment [8], in experiment [14], in experiment [11] and in experiment [12] was “inactive” throughout. Also, the Potency result in [13] was “inactive”. For the same molecule, in [20], the result was inactive.
For `O=C1c2ccccc2C(=O)N1SC1CCCCC1`, the Potency result in experiment [1], in experiment [2], in experiment [3], in experiment [4], in experiment [5] and in experiment [18] was “inactive” in each case. The Potency entry in [6], in experiment [8], in experiment [10], in experiment [11] and in [12] was “inactive” throughout. The Potency in experiment [19] is 30.1 µM (active) and inactive; in [14] it was 54.4 µM (active) and 43.3 µM (active). Moreover, the outcome in experiment [20] was inactive.
For the molecule `Nc1ccc(NCCO)c([N+](=O)[O-])c1`, the Potency in [1] is 30.6 µM (active); in experiment [8], 48.6 µM (active); in experiment [14], 43.3 µM (active); in [11] it was 48.6 µM (active); in [13], 35.6 µM (active). Further, the Potency entry in experiment [2], in experiment [3], in experiment [4], in [5], in [18] and in experiment [7] was “inactive” throughout. For the same molecule, the Potency entry in [19], in [9], in [10] and in experiment [12] was “inactive” in each case. For the same molecule, the call in [20] was inactive.
